Experimental findings from publication PMC4336329 (PLoS ONE, 2015) are described below.

Hit rate of the full screen: of about 310,000 compounds, about 14,000 (4.5%) showed an effect of 50% or more. Effects have a minus sign here. For the sample, strong results were picked, then their nearest neighbours and some compounds at random.
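Further: peak tail current of the secondary pulse compared with the same well before compound.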

The target in this assay is human ether-à-go-go-related gene (hERG) potassium channel (human, UniProt Q12809). Briefly: primary screen, population patch clamp on CHO cells stably expressing hERG; higher = less effect of the substance.
Chain of human ether-à-go-go-related gene (hERG) potassium channel (Q12809 whole entry, looked up): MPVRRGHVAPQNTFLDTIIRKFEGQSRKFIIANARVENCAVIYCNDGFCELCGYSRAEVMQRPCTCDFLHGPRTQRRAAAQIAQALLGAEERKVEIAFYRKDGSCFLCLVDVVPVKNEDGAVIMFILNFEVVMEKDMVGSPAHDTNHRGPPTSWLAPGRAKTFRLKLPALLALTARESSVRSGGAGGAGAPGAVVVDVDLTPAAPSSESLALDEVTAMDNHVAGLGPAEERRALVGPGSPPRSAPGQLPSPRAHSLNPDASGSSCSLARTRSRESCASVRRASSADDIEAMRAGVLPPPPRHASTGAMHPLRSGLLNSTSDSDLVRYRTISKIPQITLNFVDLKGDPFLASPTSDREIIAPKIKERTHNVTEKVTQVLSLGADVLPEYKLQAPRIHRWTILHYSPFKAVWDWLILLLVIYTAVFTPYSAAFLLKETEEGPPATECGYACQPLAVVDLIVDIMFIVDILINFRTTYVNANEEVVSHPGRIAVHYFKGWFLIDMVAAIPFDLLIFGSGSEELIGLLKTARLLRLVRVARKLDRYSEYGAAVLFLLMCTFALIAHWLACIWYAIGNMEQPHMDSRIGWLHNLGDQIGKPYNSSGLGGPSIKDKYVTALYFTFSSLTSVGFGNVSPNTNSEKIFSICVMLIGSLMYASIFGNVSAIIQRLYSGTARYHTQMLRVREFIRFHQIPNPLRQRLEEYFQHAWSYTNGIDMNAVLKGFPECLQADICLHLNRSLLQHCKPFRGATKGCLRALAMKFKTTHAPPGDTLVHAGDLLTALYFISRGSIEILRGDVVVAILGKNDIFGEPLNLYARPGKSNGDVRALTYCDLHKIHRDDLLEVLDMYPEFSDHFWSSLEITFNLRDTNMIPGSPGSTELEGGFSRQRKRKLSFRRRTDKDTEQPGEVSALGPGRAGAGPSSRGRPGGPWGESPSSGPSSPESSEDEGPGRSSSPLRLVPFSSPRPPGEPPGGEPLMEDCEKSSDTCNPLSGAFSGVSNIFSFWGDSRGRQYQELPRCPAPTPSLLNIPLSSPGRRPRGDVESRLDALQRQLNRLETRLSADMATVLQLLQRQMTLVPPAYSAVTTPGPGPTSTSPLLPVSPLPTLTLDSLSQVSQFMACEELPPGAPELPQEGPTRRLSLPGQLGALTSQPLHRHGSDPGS
Consider `COC(=O)c1ccc(C(=O)N2CCCC(N3CCN(c4ccccc4)CC3)C2)nc1` (centres unmarked), for which the “hERG current change (%, negative = inhibition) at 10uM” value is reported as -22.4%. Under `O=C(NCCNC(=O)c1ccccc1)c1ccccc1` stands 2.89%; under `CC(=O)c1ccc(N2CCN(C(=O)c3cc4c(-c5ccccc5F)nn(C)c4s3)CC2)cc1`, -20.7%; under `CCCNC(=O)CN1CCC(c2nc3ccccc3[nH]2)CC1`, 15.6%. Consider `COc1ccc(OCC(=O)N2CCN(S(=O)(=O)c3ccc(Cl)cc3)CC2)cc1`, for which the “hERG current change (%, negative = inhibition) at 10uM” value is listed as -22.9%. Under `CCN(CC)c1ccc(NC(=O)c2ccc(Br)o2)cc1` stands -24.3%; under `CCOC(=O)C1(CCOC)CCN(Cc2nc(-c3cccs3)oc2C)CC1`, -30.8%; under `COc1ccc(CN2C(=NC(=O)CCC3CCCC3)SC3CS(=O)(=O)CC32)cc1` (centres unmarked), 19.7%. Consider `Cc1ccc(NC(=O)NCCCl)cc1S(=O)(=O)N1CCOCC1`, for which the “hERG current change (%, negative = inhibition) at 10uM” value is listed as 1.99%. The value for `CC1CCCC(NC(=O)c2ccc(COc3ccccc3)o2)C1C` (centres unmarked) was 0.0111%; that for `C/C(CC(=O)NC1CCCCC1)=N\NC(=O)COc1ccc(C)cc1Br` was -22.8%. `O=C(NNc1ccccn1)C(=O)NNS(=O)(=O)c1ccc(F)cc1`: the “hERG current change (%, negative = inhibition) at 10uM” value was 12.5%. Regarding `COc1ccc(C(C)=O)cc1Cn1nc(C)c([N+](=O)[O-])c1C`, the “hERG current change (%, negative = inhibition) at 10uM” value is reported as 18.5%.

For the molecule `CC(C)C(=O)Nc1ccc(NC(=O)c2ccc([N+](=O)[O-])cc2Cl)cc1`, the “hERG current change (%, negative = inhibition) at 10uM” value came out at 5.02%. The value for `COc1ccc(Nc2nnc(SCc3cn4c(C)cccc4n3)s2)cc1` was -52.2%; that for `c1ccc(-c2nn[nH]n2)nc1` was 9.49%; that for `CC1(C)Cc2c(cnn2-c2ccc(F)cc2)C(NC(=O)Cn2cncn2)C1` (centres unmarked) was 7.61%. For `O=C(NCC1CCCO1)c1cccc(Oc2ccc([N+](=O)[O-])cc2)c1` (centres unmarked), the “hERG current change (%, negative = inhibition) at 10uM” value is -73.7%.

As to `CCNC(=S)Nc1ccc(Cc2ccncc2)cc1`, the “hERG current change (%, negative = inhibition) at 10uM” value is reported as -4.01%.

`S=C1NCCOCCNC(=S)NCCOCCOCCOCCN1`: the “hERG current change (%, negative = inhibition) at 10uM” value is 10.2%. The value for `Cc1ccc(OCC(=O)N(Cc2ccco2)C2CCS(=O)(=O)C2)cc1C` (centres unmarked) was -38.8%; that for `COc1ccccc1CN1CCC(CNS(=O)(=O)c2cc(-c3cc(C)no3)ccc2C)CC1` was -61.3%; that for `O=C(NCN1C(=O)C2C3C=CC(C3)C2C1=O)Nc1ccccn1` (centres unmarked) was 9.67%.

Take `Cc1ccc(O)c(NC(=O)c2ccc3c(c2)C(=O)N(Cc2ccco2)C3=O)c1`: the “hERG current change (%, negative = inhibition) at 10uM” value was 3.81%. Take `CCn1cc(S(=O)(=O)NC(C)c2cc(OC)ccc2OC)cn1` (centres unmarked): the “hERG current change (%, negative = inhibition) at 10uM” value was 1.25%. The value for `O=C(Nc1ccc2ccccc2c1)c1ccc(Cl)cc1Cl` was 31%.

Take `CCOc1cc(C(=O)N2CCC(CC3CC(c4ccc(Cl)cc4)=NO3)(C(=O)NCC3CCCCC3)CC2)cc(OCC)c1OCC` (centres unmarked): the “hERG current change (%, negative = inhibition) at 10uM” value was 1.25%. For `O=[N+]([O-])c1ccccc1S(=O)(=O)Oc1ccc(C(=S)N2CCOCC2)cc1`, the “hERG current change (%, negative = inhibition) at 10uM” value is given as -75%. Under `O=C(CNc1cccc(C(F)(F)F)c1)Nc1cccc(S(=O)(=O)N2CCCC2)c1` stands -6.44%; under `COc1ccc(Nc2nc(N)nc(CSc3nccn3C)n2)cc1`, 4.64%. Under `CCOC(=O)Nc1ccc2c(c1)N(C(=O)C(C)N1CCCC1)c1ccccc1CC2.Cl` (centres unmarked) stands -60.2%. As to `Cc1ccc(C[n+]2c(-c3ccc(C)cc3)cc(-c3ccc(C)cc3)cc2-c2ccc(C)cc2)cc1.[O-][Cl+3]([O-])([O-])[O-]`, the “hERG current change (%, negative = inhibition) at 10uM” value is given as -75.6%. The value for `Cc1nn(C)cc1CNC(=O)C1C2CCC(O2)C1C(=O)O` (centres unmarked) was 23.7%. Under `C/C(Cn1nc([N+](=O)[O-])cc1C)=N\NC(=O)COc1ccccc1[N+](=O)[O-]` stands -17.4%. Under `CCN(CC)CCNCC(=O)Nc1ccc(Cl)cc1C(=O)c1ccccc1.O=C(O)C(=O)O` stands -75.2%; under `COC(=O)c1c(NC(=O)COC(=O)c2ccc(NC(=O)CC#N)cc2)sc2c1CCCCC2`, 17.6%; under `CCOC(=O)CNC(=S)N(Cc1cccs1)C1CCCC1`, -5.82%.

Consider `COc1ccc(NC(=O)COC(=O)CC2CCCC2)cc1Cl`, for which the “hERG current change (%, negative = inhibition) at 10uM” value stood at -1.21%.

With `CNC(=O)CSc1nnc(-c2ccco2)n1-c1cccc(OC)c1`, the “hERG current change (%, negative = inhibition) at 10uM” value was -0.723%. Take `Oc1ccc2ccccc2c1-c1sc(Nc2ccccc2)n[n+]1-c1ccc(F)cc1.[Cl-]`: the “hERG current change (%, negative = inhibition) at 10uM” value amounted to -0.475%.

`O=C(N/N=C(\c1ccccc1)c1cccnc1)c1cccc(F)c1`: the “hERG current change (%, negative = inhibition) at 10uM” value was -61.5%. Under `CCOC(=O)CNC(=O)CSc1nc2cccnc2n1CC` stands -7.04%; under `O=C1OC2(c3ccccc3)C3CCCC2C13`, 11.1%; under `NC(=O)NC1NC(=O)NC1=O` (centres unmarked), 11.9%. The value for `OC(COc1ccccc1)CN(Cc1ccccc1)CC(O)COc1ccccc1` (centres unmarked) was -9.08%. For `C=CCn1c(=O)c(C=Nc2cccc([N+](=O)[O-])c2)c(O)n(CCCC)c1=O`, the “hERG current change (%, negative = inhibition) at 10uM” value was -55%.

On to `CC1CN(C(C)C)C(C)CC1OC(=O)c1ccccc1` (centres unmarked), for which the “hERG current change (%, negative = inhibition) at 10uM” value was determined as 15.7%. Regarding `COc1cc(-c2nnc3n(CCc4ccccc4)c(=O)c4ccccc4n23)cc(OC)c1OC`, the “hERG current change (%, negative = inhibition) at 10uM” value is reported as -19.7%.

For `COc1cc(N(C)C)c([N+](=O)[O-])cc1C(=O)N1CCN(Cc2ccccc2)CC1`, the “hERG current change (%, negative = inhibition) at 10uM” value is 9.99%.

With `Cc1ccc2nc(Cl)c(CN(C(=O)c3cnccn3)C3CCCCC3)cc2c1`, the “hERG current change (%, negative = inhibition) at 10uM” value is -24.7%. The value for `N#Cc1cc(F)c(N2CCNCC2)cc1Cl` was 3.42%. Under `CC(=O)Nc1ccc(S(=O)(=O)N2CCN=C2C)cc1` stands 5.24%; under `O=C(NCc1ccc(F)cc1)c1c2c(nc3ccccc13)CCN(Cc1ccccc1)C2`, -22.2%. Regarding `Cc1ccc(-n2cc(CNCCCN3CCCC3=O)c(-c3ccc(F)cc3)n2)cc1`, the “hERG current change (%, negative = inhibition) at 10uM” value is on record as -72.1%.

As for `O=S(=O)(Nc1cc(C(F)(F)F)ccc1N1CCOCC1)c1ccccc1`, the “hERG current change (%, negative = inhibition) at 10uM” value is listed as 4.09%.

As for `N=C1/C(=C/c2coc3ccccc3c2=O)C(=O)N=C2SC(c3ccco3)=NN12`, the “hERG current change (%, negative = inhibition) at 10uM” value is listed as 12.8%. The value for `COc1ccc(OC)c(NC(=O)CCCCCn2nnc3ccccc3c2=O)c1` was -2.09%; that for `COc1cc(/C=C(\C#N)C(=O)Nc2ccccc2)ccc1OCCN1CCOCC1` was -21.7%; that for `Cc1onc(-c2ccccc2)c1NC(=O)N(CCC(=O)O)Cc1ccccc1` was 2.16%. `O=C(CCc1nnc2ccc(N3CCC4(CC3)OCCO4)nn12)N1CCCCC1`: the “hERG current change (%, negative = inhibition) at 10uM” value is on record as 16.7%.

As for `CCOC(=O)c1cc(-c2ccc(OC)cc2)n(CCC(=O)NCCN2CCC(C)CC2)c1C`, the “hERG current change (%, negative = inhibition) at 10uM” value was -52.4%. As for `CCCNC(=O)c1onc(CS(=O)(=O)c2cccc(OC)c2)c1C(=O)NCCC`, the “hERG current change (%, negative = inhibition) at 10uM” value is -12.5%. With `Cc1ccc2nc(NCCC(=O)O)nc(-c3ccccc3)c2c1`, the “hERG current change (%, negative = inhibition) at 10uM” value stood at 3.76%. Turning to `Cc1nc2ccc(C(=O)Nc3ccccc3Cl)cc2s1`, the “hERG current change (%, negative = inhibition) at 10uM” value is 10.5%. In the case of `O=C(OC(C(=O)NCc1ccc2c(c1)OCO2)c1ccccc1F)c1ccco1` (centres unmarked), the “hERG current change (%, negative = inhibition) at 10uM” value is -31.1%. The value for `Cc1cccc(CSc2nnc(CCNC(=O)OC(C)(C)C)o2)c1` was -7.22%; that for `COc1ccc(S(=O)(=O)N(C)c2ccc(C(=O)NC3CCCC3)cc2)cc1` was -83.7%.

On to `C/C(=N\NC(=O)c1cc2ccccc2cc1O)c1cc2ccccc2o1`, for which the “hERG current change (%, negative = inhibition) at 10uM” value amounted to 6.05%. Under `Cc1ccc(C(=O)N(C)CC(=O)Nc2cccc(F)c2)cc1S(=O)(=O)N1CCCCC1` stands -10.5%. Take `CCN1CCN(c2nnc(-c3ccccc3)c3ccccc23)CC1`: the “hERG current change (%, negative = inhibition) at 10uM” value is -36.8%. Under `C=CCc1c(C)nc(SC(C)C)[nH]c1=O` stands -2.85%. For `CCCCCc1ccc(OCCCC[n+]2cccc(C)c2)c(CCCCC)c1.[Cl-]`, the “hERG current change (%, negative = inhibition) at 10uM” value is recorded as -71.1%. The value for `Cl.OCCN1CCN(CC(O)COCCOc2ccc(Br)cc2)CC1` (centres unmarked) was -20.2%; that for `O=C1Nc2ccc(Br)cc2C(c2ccccc2Cl)=NC1O` (centres unmarked) was -48.6%; that for `CCOc1ccccc1C(=O)NC1CC2CCCC(C1)N2Cc1ccc(C)cc1` (centres unmarked) was -65.2%. As for `CN(C)C/C=C(/c1ccc(Br)cc1)c1cccnc1.Cl`, the “hERG current change (%, negative = inhibition) at 10uM” value is reported as -71.5%. With `COC(=O)c1cc(NC(=O)CC2NCCNC2=O)cc(C(=O)OC)c1` (centres unmarked), the “hERG current change (%, negative = inhibition) at 10uM” value is recorded as 5.72%.

As for `CN(C)CCn1c(=O)n(-c2ccc(F)cc2)c(=O)c2c3c(sc21)CCCCC3`, the “hERG current change (%, negative = inhibition) at 10uM” value was -18.6%.

On to `NC(=O)c1cc(Cc2ccccc2)sc1NC(=O)c1ccco1`, for which the “hERG current change (%, negative = inhibition) at 10uM” value was -13.6%. For the molecule `CC(=O)Nc1ccc2nc(-c3ccco3)[nH]c2c1`, the “hERG current change (%, negative = inhibition) at 10uM” value is 7.99%.

As for `COCCC(=O)N1CCCC(C(=O)c2ccc3c4c(cccc24)CC3)C1` (centres unmarked), the “hERG current change (%, negative = inhibition) at 10uM” value came out at -17.8%. Under `O=C(COc1ccc(Cl)cc1)N1CCN(Cc2ccc3c(c2)OCO3)CC1` stands -52.6%; under `Cc1ccc(NC(=O)CN2CCCCC2)c2c1CC(C)(C)O2`, 1.17%. The value for `O=C(NC1CCS(=O)(=O)C1)/C(=C\c1ccccc1)NC(=O)c1ccccc1` (centres unmarked) was -11%; that for `CCN(C(=O)COC(=O)c1cc(-c2ccccc2)nc2c1c(C)nn2-c1ccccc1)C1CCS(=O)(=O)C1` (centres unmarked) was 21.5%; that for `CC(C)CN1CCN(Cc2c(F)cccc2Cl)CC1CCO` (centres unmarked) was -10.4%.
